From PubChem BioAssay come the findings set out here.

In general, viability refers to a read-out of living cells in per cent, often relative to untreated cells. The inhibition is the change of the read-out against control, counted positive when it falls.

Test [1] is described as follows: EMT-state selective cytotoxicity in co-culture – imaging, PC-3E GFP, TEM4-18 mCherry, primary screen (AID 1345086;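 active = compounds killing one labelled cell type while sparing the other, by normalised counts and ratio limits, not self-fluorescent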;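 for all read-outs here: cells exposed to compound for 72 h before imaging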;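 for red/green cell ratio (normalised): normalised mesenchymal count divided by normalised epithelial count so high means epithelial killing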). Conditions: PC-3E GFP / TEM4-18 mCherry co-culture, imaging cell counts, at 1 µM; for red/green cell ratio (normalised): actives lie on both sides, counts scaled to control wells, 1 = unselective.
Test [2] can be described thus: viability loss with induced miR-34 in A549 – imaging, A549 dox-inducible miR-34, nuclei and caspase counts, primary screen (AID 1347080). As to conditions: A549 miR-34 inducible, Hoechst nuclei count, 48 h.
Test [3] has as its target NAD(+) hydrolase SARM1 (Homo sapiens) (UniProt Q6SZW1). The experiment in a line: blocking NAD cleavage by SARM1 SAM-TIR – cell lysate, NAD-Glo luminescence (AID 1508614;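 active = compound whose remaining NAD level is above about 45 nM, limit read from the data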;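 note: higher remaining NAD means stronger inhibition of SARM1 NADase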). As to conditions: SAM-TIR HEK293T lysate NADase, at 1 µM, stronger effect = higher value.
Test [4] can be described thus: P. berghei load reduction in hepatocytes – cell-based, HepG2, luciferase luminescence, HepG2 viability, primary screen (AID 624349; in the data active = parasite load remaining mostly below about 12%, no sharp cut-off; inactive = mostly above about 10%;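 note: 100% = mean of DMSO negative control wells on the same plate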). As to conditions: P. berghei liver stage in HepG2, luciferase luminescence, concentration not given here; parasite load remaining: stronger effect = lower value; viability: measured here: HepG2 viability without parasites.
Test [5] in a line: MELAS cybrid and Rieske KO viability enhancers – cell-based, MELAS cybrids, Rieske KO mouse fibroblasts, CellTiter-Glo, primary screen (AID 1508586;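 active = mean z-score across replicates of 1.96 or higher in either the MELAS or the Rieske mutant cell line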;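 note: z relative to plate mean and SD of compound and empty wells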). Conditions: low glucose.
The nature of test [6]: galactose survival enhancers in mitochondrial complex I cybrids – cell-based, galactose medium, ATP luminescence, primary screen (AID 1645843;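 active = z-score of at least 1.8 in each of two replicates, scored against plate mean and spread of sample wells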;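 note: positive z means more ATP and so rescue of galactose-driven cybrid death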). Conditions: complex I mutant cybrid cells, 72 h, stronger effect = higher value.
The target of test [7] is Mitogen-activated protein kinase 7 (Homo sapiens) (UniProt Q13164). The experiment in a line: Gal4-ERK5 driven luciferase induction – cell-based, HTS, primary screen (AID 1508626;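 active = luciferase signal above three times the same-plate solvent-only control wells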;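 note: luciferase driven by Gal4-ERK5 fusion binding five Gal4 sites before minimal TATA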). As to conditions: HeLa Gal4-ERK5 transactivation, 18 h, at 5 µM, stronger effect = higher value.
Test [8] can be described thus: blockers of polyQ-driven CASP3 activation – cell-based (AID 1583). Conditions: polyglutamine-induced caspase-3 activation, cell assay; stronger effect = higher value;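 tested at 10 µM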.
Test [9] is described as follows: yeast 75Q aggregation reduction – 75Q-TubU reporter (AID 1593). As to conditions: Yeast 75Q polyglutamine aggregation reporter.
Test [10] can be described thus: restoration of touch response, mutant HTT neurons – whole organism, C. elegans mechanosensory neurons, N-terminal huntingtin (AID 1599). As to conditions: C. elegans polyQ-huntingtin mechanosensory neurons, stronger effect = higher value.
Test [11] is described as follows: blockers of cytochrome c efflux from mitochondria – biochemical, purified mitochondria (AID 1603).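 Note: mouse liver mitochondria challenged with calcium chloride; signal normalized to the plate average as 100%.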 As to conditions: stronger effect = lower value.
The nature of test [12]: polyglutamine aggregate formation blockers (AID 1604). As to conditions: polyglutamine-induced protein aggregation inhibition assay; stronger effect = higher value; tested at 2.5 µM.
The nature of test [13]: glutamate transport activators, MN-1 cells, MN-1 cell line (AID 1612).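 Note: tested at 1 µM final; 0% = mean of DMSO vehicle wells on each plate; positive means more glutamate uptake than control and negative means less.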 Conditions: MN-1 motor neuron cells, stronger effect = higher value.
The nature of test [14]: GFP-Q80 aggregate reduction, neuronal-like cells, cell-based, NGF-treated PC12, GFPQ80 (AID 1614).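 Note: lower means fewer inclusions and 0 means no inclusions at all.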 Conditions: PC12 NGF-treated GFP-polyQ80 inclusion reduction.
Test [15] is described as follows: 75Q-TubH aggregate inhibition, S. cerevisiae, yeast (AID 1616). Conditions: S. cerevisiae 75Q-TubH polyglutamine aggregation suppression; stronger effect = higher value.
[16] abbreviates: measured here: epithelial PC-3E GFP cell survival.
[17] abbreviates: measured here: mesenchymal TEM4-18 mCherry cell survival.
Setting [18] is: stronger effect = lower value, cell number ratio, induced over uninduced.
The mark [19] stands for this setting: measured here: relative caspase fold change +Dox/-Dox.
Where [20] appears, read: measured here: total cells with miR-34 induction, stronger effect = lower value.
[21] abbreviates: measured here: total cells without miR-34 induction.
[22] abbreviates: MELAS cybrid survival, CellTiter-Glo 48 h, stronger effect = higher value.
Where [23] appears, read: Rieske KO mouse fibroblast survival, CellTiter-Glo 72 h.

“And” between values parts separate entries of the source, which are not always exact repeats. Identical values can stand only once. For part of these data: Potency and affinity values are given separately. The source made the active and inactive calls.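 Rule for the calls, unless noted: active = compounds whose cell count with miR-34 switched on is under 0.7 times the count with it off; inactive = the rest.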

NAD(+) hydrolase SARM1 (Homo sapiens), sequence (Q6SZW1 whole entry, looked up): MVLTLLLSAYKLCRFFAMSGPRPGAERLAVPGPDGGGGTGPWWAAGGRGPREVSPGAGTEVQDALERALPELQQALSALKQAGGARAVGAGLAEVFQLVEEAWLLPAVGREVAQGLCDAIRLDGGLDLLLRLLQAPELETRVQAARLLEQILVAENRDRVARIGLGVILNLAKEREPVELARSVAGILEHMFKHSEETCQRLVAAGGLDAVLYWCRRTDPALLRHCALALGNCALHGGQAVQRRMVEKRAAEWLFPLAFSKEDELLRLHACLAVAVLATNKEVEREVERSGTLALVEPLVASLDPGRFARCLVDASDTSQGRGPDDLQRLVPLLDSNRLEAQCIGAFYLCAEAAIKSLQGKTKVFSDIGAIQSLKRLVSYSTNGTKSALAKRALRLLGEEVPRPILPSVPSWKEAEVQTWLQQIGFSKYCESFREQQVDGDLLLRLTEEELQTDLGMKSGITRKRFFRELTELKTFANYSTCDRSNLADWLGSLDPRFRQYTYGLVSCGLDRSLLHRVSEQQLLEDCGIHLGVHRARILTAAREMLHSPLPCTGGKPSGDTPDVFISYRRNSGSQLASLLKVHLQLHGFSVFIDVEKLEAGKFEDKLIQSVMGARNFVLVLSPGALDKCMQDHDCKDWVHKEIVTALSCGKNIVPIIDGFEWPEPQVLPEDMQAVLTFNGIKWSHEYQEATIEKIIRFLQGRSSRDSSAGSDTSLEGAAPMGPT
Mitogen-activated protein kinase 7 (Homo sapiens), sequence (Q13164 whole entry, looked up, the tested form may be a part): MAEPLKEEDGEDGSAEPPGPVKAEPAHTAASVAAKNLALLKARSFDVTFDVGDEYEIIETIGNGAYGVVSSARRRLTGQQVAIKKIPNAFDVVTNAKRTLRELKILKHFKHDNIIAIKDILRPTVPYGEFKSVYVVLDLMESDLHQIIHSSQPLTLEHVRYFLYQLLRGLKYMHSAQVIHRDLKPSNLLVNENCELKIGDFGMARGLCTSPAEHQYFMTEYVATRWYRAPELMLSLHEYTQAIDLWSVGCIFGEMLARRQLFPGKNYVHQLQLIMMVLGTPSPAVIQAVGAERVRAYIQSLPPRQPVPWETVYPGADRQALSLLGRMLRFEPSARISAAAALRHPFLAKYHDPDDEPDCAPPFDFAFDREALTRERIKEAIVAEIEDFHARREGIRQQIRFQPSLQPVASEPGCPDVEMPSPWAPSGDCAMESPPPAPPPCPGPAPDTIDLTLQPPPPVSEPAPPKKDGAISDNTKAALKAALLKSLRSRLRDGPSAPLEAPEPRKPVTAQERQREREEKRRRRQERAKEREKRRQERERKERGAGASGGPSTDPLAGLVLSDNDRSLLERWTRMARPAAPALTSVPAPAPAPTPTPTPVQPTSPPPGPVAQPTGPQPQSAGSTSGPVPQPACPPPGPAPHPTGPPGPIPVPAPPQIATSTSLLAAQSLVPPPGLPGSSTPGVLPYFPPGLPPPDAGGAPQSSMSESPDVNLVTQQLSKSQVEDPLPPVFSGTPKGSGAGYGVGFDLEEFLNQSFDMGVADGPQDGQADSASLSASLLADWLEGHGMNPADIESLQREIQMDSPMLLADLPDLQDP

`CCCCCCCC/C=C\CCCCCCCC(=O)O`: the red/green cell ratio (normalised) in test [1] was 1.2 (inactive). The normalised cell number stood at 0.8 in [1] (setting [16]) and 0.96 in test [1] (setting [17]). Moreover, the fold change in test [2] (setting [18]) is 0.965 (inactive) and 1.03 (inactive); in test [2] (setting [19]), 0.674 and 0.77. The cell count in test [2] (setting [20]) was 8820 and 6040; in [2] (setting [21]) it was 9140 and 5860. The remaining NAD in [3] is 10 nM (inactive).

In the case of `CCCCC(CC)CCC(CC(C)C)OS(=O)(=O)O` (configuration not stated), the red/green cell ratio (normalised) in test [1] was 0.93 (inactive). In addition, the values for the normalised cell number in test [1] (setting [16]) and in [1] (setting [17]) were 1.15 and 1.07, respectively. The results for the fold change in test [2] (setting [18]) and in test [2] (setting [19]) were 0.913 (inactive) and 0.896, respectively. For the same compound, the figures for the cell count in test [2] (setting [20]) and in test [2] (setting [21]) were 8490 and 9300, respectively. Moreover, the remaining NAD in test [3] was 10 nM (inactive).

Regarding `CO[C@H](C(=O)[C@@H](O)[C@@H](C)O)[C@@H]1Cc2cc3cc(O[C@H]4C[C@@H](O[C@H]5C[C@@H](O)[C@H](O)[C@@H](C)O5)[C@@H](O)[C@@H](C)O4)c(C)c(O)c3c(O)c2C(=O)[C@H]1O[C@H]1C[C@@H](O[C@H]2C[C@@H](O[C@H]3C[C@](C)(O)[C@H](O)[C@@H](C)O3)[C@H](O)[C@@H](C)O2)[C@H](O)[C@@H](C)O1`, the parasite load remaining in test [4] was -0.08% (active). Besides, the viability in [4] came out at 93%. The red/green cell ratio (normalised) in test [1] was 0.96 (inactive). The normalised cell number in test [1] (setting [16]) was 0.29; in test [1] (setting [17]) it was 0.28. Besides, the fold change in test [2] (setting [18]) was 0.97 (inactive); in [2] (setting [19]), 0.963. Besides, the results for the cell count in test [2] (setting [20]) and in test [2] (setting [21]) were 2240 and 2320, respectively. Besides, the results for the z-score in [5] (setting [22]), in test [5] (setting [23]) and in test [6] were 7.83 (active), -1.51 and -1.89 (inactive), respectively.

As for `CN(C)c1cnccn1`, the red/green cell ratio (normalised) in test [1] is 1.02 (inactive). The normalised cell number in [1] (setting [16]) was 0.95; in test [1] (setting [17]), 0.97. Also, the fold change was 0.783 (inactive) in test [2] (setting [18]) and 1.07 in test [2] (setting [19]). Also, the cell count in test [2] (setting [20]) was 6710; in [2] (setting [21]), 8560. Besides, the remaining NAD in [3] was 10 nM (inactive).

For the compound `CC1(O)CCOC(=O)C1` (configuration not stated), the parasite load remaining in [4] is 86.9% (inactive). For the same compound, in test [4], the viability turned out to be 107%. Besides, the red/green cell ratio (normalised) in [1] is 1.07 (inactive). In addition, the normalised cell number was determined as 0.95 in test [1] (setting [16]) and 1.02 in [1] (setting [17]). The fold change was 0.969 (inactive) in test [2] (setting [18]) and 0.886 in [2] (setting [19]). For the same compound, the cell count in test [2] (setting [20]) stood at 8270; in [2] (setting [21]), 8540. Besides, the z-score in test [5] (setting [22]) is -0.827 (inactive); in [5] (setting [23]), -0.633.

Turning to `C[N+](C)(CCOc1ccccc1)Cc1ccccc1`, the parasite load remaining in [4] was 72.5% (inactive) and 56.2% (inactive). Besides, in [4], the viability is 93.8% and 115%. Besides, the red/green cell ratio (normalised) in [1] is 0.65 (inactive). For the same compound, the results for the normalised cell number in test [1] (setting [16]) and in [1] (setting [17]) were 1.19 and 0.77, respectively. Besides, the fold change is 0.899 (inactive) and 0.879 (inactive) in test [2] (setting [18]); 1.23 and 5.07 in test [2] (setting [19]). Moreover, the cell count in test [2] (setting [20]) was 9230 and 11800; in test [2] (setting [21]), 10300 and 13400. Further, the values for the z-score in [5] (setting [22]) and in test [5] (setting [23]) were 0.608 (inactive) and 0.271, respectively. In [3], the remaining NAD was 10 nM (inactive).

`O=C(O)CC(O)(CC(=O)O)C(=O)O`: the parasite load remaining in test [4] is 61.3% (inactive). The viability in [4] is 186%. Besides, the red/green cell ratio (normalised) in [1] is 1 (inactive). For the same compound, the normalised cell number in test [1] (setting [16]) and in test [1] (setting [17]) was 1.06 throughout. The fold change in test [2] (setting [18]) is 0.829 (inactive); in test [2] (setting [19]), 6.46. The figures for the cell count in test [2] (setting [20]) and in test [2] (setting [21]) were 11100 and 13400, respectively. The remaining NAD in test [3] is 10 nM (inactive). The luciferase signal in test [7] is 52 AU (inactive).

In turn, `CC(C)CC1C(=O)N2CCC[C@H]2C2(O)O[C@](NC(=O)C3C=C4c5cccc6[nH]c(Br)c(c56)C[C@H]4N(C)C3)(C(C)C)C(=O)N12` (some centres not stated) gave an inhibition in test [8] of 2.51%. Further, the score in test [9] amounted to 1.5. The rescue above control in test [10] was found to be 6.29. Further, the cytochrome c release ratio in test [11] turned out to be 4.55. This compound had an inhibition of aggregation in [12] of 72.4%. Besides, the glutamate uptake change in test [13] was -22%. Moreover, in [14], the inclusion score came out at 2.5. The compound further returned an aggregation suppression score in test [15] of 1.46. In addition, the parasite load remaining in [4] is 49.3% (inactive) and 20% (inactive). Moreover, the viability in test [4] was 70.8% and 87%. Also, the red/green cell ratio (normalised) in test [1] is 1.32 (inactive). Also, the results for the normalised cell number in test [1] (setting [16]) and in test [1] (setting [17]) were 0.91 and 1.21, respectively. The fold change was 0.852 (inactive) in [2] (setting [18]) and 1.96 in [2] (setting [19]). Also, the cell count in [2] (setting [20]) worked out at 9430; in [2] (setting [21]), 11100.
